{"source": "PubChem BioAssay (NCI)", "note": "This is part of a sample that, as a whole, favours compounds with a hit. Of some 83,000 tested, about 20% had one in any assay.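 Percent growth is the endpoint: 0 to 100 indicates growth inhibition (40 means 60% inhibition), 0 means no net growth, and negative values indicate cell death.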 Values without a mark were called inactive. The source made the active and inactive calls. The calls were made as follows: active = growth percent below 10; inactive = the rest.", "data": [{"system": "ACHN renal", "assay": "NCI-60 one-dose screen, 48 h (100 = growth as untreated, 0 = no growth, -100 = all killed)", "details": "10 µM", "values": [{"molecule": "CCN(CC)CCNc1ccc(CO)c2oc3cc(Cl)ccc3c(=O)c12", "growth": "60.9%"}, {"molecule": "O=C(O)C(SC(C(=O)O)c1ccccc1)c1ccccc1", "note": "(centres undefined)", "growth": "104%"}, {"molecule": "COc1ccc(-c2nc3ccccn3c2-c2nnc(-c3cc(OC)c(OC)c(OC)c3)o2)cc1", "growth": "49.4%"}, {"molecule": "N#Cc1c(C#N)c(SSc2c(C#N)c(C#N)c(N)n2-c2ccccc2)n(-c2ccccc2)c1N", "growth": "101%"}, {"molecule": "Cc1ccc(-c2nc(/C=C3/C(=O)N(C)c4ccc(F)cc43)c3ccccn23)cc1", "growth": "88.5%"}, {"molecule": "CCN(CC)CCSCCCNc1c2ccc(Cl)cc2nc2ccc(OC)cc12", "growth": "-78.3% (active)"}, {"molecule": "CN1CC[C@@H](c2c(O)cc(O)c3c(=O)cc(-c4ccccc4Cl)oc23)[C@@H](O)C1", "growth": "-14.1% (active)"}, {"molecule": "NC1=NC(=O)C(c2ccccc2)(c2ccccc2)S1", "growth": "107%"}, {"molecule": "CCc1ccc2c(c1)N(CCO)C1=C(C(=O)OC1)C2c1ccccc1", "note": "(centres undefined)", "growth": "88.6%"}, {"molecule": "Cc1cccc2c(NCCN(C)C)c3cccc(C(=O)NCCN(C)C)c3nc12", "growth": "-44.6% (active)"}, {"molecule": "CCCN(CCC)CCC(O)c1cc2c(c3ccccc13)CCCC2", "note": "(centres undefined)", "growth": "86.9%"}, {"molecule": "COc1ccc2c(c1)/C(=C\\c1c[nH]c3ccc(OC)cc13)C(=O)N2", "growth": "39.6%"}, {"molecule": "Nc1ccn(C2CC(O)C(CO)O2)c(=O)n1", "note": "(centres undefined)", "growth": "104%"}, {"molecule": "COc1cccc(C2C3=C(COC3=O)N(CCO)c3cc(OC)ccc32)c1", "note": "(centres undefined)", "growth": "31.9%"}, {"molecule": "C=C(C(=O)c1ccccc1)C(NC(C)(C)C)c1ccccc1", "note": "(centres undefined)", "growth": "-59.4% (active)"}, {"molecule": "CCCC1(CC(=O)O)OCCc2c1[nH]c1ccccc21", "note": "(centres undefined)", "growth": "111%"}, {"molecule": "CN(C)C(=S)N/N=C\\C=N/NC(=S)N(C)C", "growth": "80%"}, {"molecule": "C=C(NC(=O)C(=C)NC(=O)c1csc(C2=NC3c4csc(n4)C4NC(=O)c5csc(n5)C(C(C)(O)C(C)O)NC(=O)C5CSC(=N5)/C(=C/C)NC(=O)C(C(C)O)NC(=O)c5csc(n5)C3(CC2)NC(=O)C(C)NC(=O)C(=C)NC(=O)C(=C)NC(=O)C(C(C)C)NC2C=Cc3c(C(C)O)cc(nc3C2O)C(=O)OC4C)n1)C(N)=O", "note": "(centres undefined)", "growth": "-26.8% (active)"}, {"molecule": "COc1ccc2nc3ccccc3c(NCCNCC(C)O)c2c1", "note": "(centres undefined)", "growth": "-3.07% (active)"}, {"molecule": "CN(C)CCN1C(=O)c2cccc3cc(N)cc(c23)C1=O", "growth": "-30.3% (active)"}, {"molecule": "COc1ccc(N2C(=O)C3c4[nH]c5ccc(OCc6ccccc6)cc5c4C4CCC(C(C)C)CC4C3C2=O)cc1", "note": "(centres undefined)", "growth": "3.44% (active)"}, {"molecule": "CC(C)C[C@H](NC(=O)[C@H](Cc1cccc2ccccc12)NS(=O)(=O)c1cccc2cccnc12)B(O)O", "growth": "-3.75% (active)"}, {"molecule": "O=C(CC(C(=O)c1ccccc1)N1CCOCC1)c1ccccc1", "note": "(centres undefined)", "growth": "97.3%"}, {"molecule": "NC(=O)SCC(=O)Nc1ccc(S(N)(=O)=O)cc1", "growth": "112%"}, {"molecule": "CCCCN(CCCC)CCCCCCCCC(O)c1cc2ccccc2c2ccccc12", "note": "(centres undefined)", "growth": "59.9%"}, {"molecule": "O=C(CCCCCCC(=O)Nc1cccnc1)NO", "growth": "65.7%"}, {"molecule": "COc1ccc2nc3cc(Cl)ccc3c(NCCNCC(C)O)c2c1", "note": "(centres undefined)", "growth": "22.6%"}, {"molecule": "Clc1cccc(-c2nc(-c3cccs3)no2)c1", "growth": "96.3%"}, {"molecule": "CCCCCCCCCCCCCCCCCCOCC(COCCOCC[N+]1(CCCCCC(=O)[O-])CCCC1)Oc1ncccn1", "note": "(centres undefined)", "growth": "69.2%"}, {"molecule": "CC/C(=N\\N=C(/CC)c1ccc(Br)cc1)c1ccc(Br)cc1", "growth": "94.4%"}, {"molecule": "O=C1OCC2=C1C(c1ccc(Cl)c(Cl)c1)c1cc3c(cc1N2CCO)OCCO3", "note": "(centres undefined)", "growth": "46.2%"}, {"molecule": "COc1cc2nc(Nc3cccc(NC(C)=O)c3)nc(N)c2cc1OC", "growth": "102%"}, {"molecule": "Cc1nc2ccc(CN(C)c3ccc(C(=O)N[C@@H](CCC(=O)O)C(=O)O)s3)cc2c(=O)[nH]1", "growth": "34.1%"}, {"molecule": "CCCCCCCCN(CCCCCCCC)CCCCCCCCCN1CCCc2cc(OC)ccc21", "growth": "96.5%"}, {"molecule": "Nc1ncnc2[nH]c(=O)[nH]c12", "growth": "98.9%"}, {"molecule": "COc1ccc2c(c1)sc1nc(-c3ccccc3)c(-c3cccnc3)n12", "growth": "97.7%"}, {"molecule": "C=C(Cl)[C@@](Cl)(CBr)CC[C@@H](Br)C(C)(C)Cl", "growth": "-99.4% (active)"}, {"molecule": "C[N+](C)(C)c1ncnc2nc[nH]c12", "growth": "91.1%"}, {"molecule": "COC(=O)[C@@H]1[C@H](O)[C@H](C)[C@H](O)[C@@](C)(O)/C=C\\C=C(C)C(=O)Nc2c(C)c(OC(C)=O)c3c(c2O)C(=O)C(C)=C2OCOC(=C23)C(C)=C[C@@](C)(O)[C@H](O)[C@@H](C)[C@H]1OC(C)=O", "growth": "110%"}]}]}
